{
  "source": "the supplement of paper PMC11383364",
  "note": "“And” between values parts separate entries of the source, which are not always exact repeats. Equal values may be shown once. ± gives the standard deviation of the averaged measurements.",
  "data": [
    {"system": "SUM149", "test": "percent difference in area under dose-response curve of relative cell number, RPMI vs HPLM; higher = drug relatively more effective in HPLM than RPMI (negative = less effective in HPLM)", "conditions": "treatment time: 72 h; dose range: 10-point, 1 nM to 20 µM; media compared: RPMI vs HPLM", "method": "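SUM149 triple-negative breast cancer cells, 500 cells/well in 384-well plates, were grown in RPMI or human plasma-like medium (HPLM) with 5% dialyzed FBS. They were pin-transferred with an anticancer plus metabolic-inhibitor library in 10-point dose series (20 µM to 1 nM). After 72 h, cells were fixed, stained with bisbenzimide and counted by Acumen plate cytometry. The AUC of relative survival vs dose was computed per medium, and the percent difference in AUC between RPMI and HPLM is reported.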", "values": [
      {"molecule": "C[C@@H]1CN(CC(=O)Nc2ccc3c(c2)Cc2cccc(-c4cc(=O)cc(N5CCOCC5)o4)c2S3)C[C@H](C)O1", "percent difference in area under dose-response curve": "-5.04%"},
      {"molecule": "N#CC[C@H](C1CCCC1)n1cc(-c2ncnc3[nH]ccc23)cn1", "note": "[SRuxolitinib]", "percent difference in area under dose-response curve": "-0.914%"},
      {"molecule": "Cc1ccc(C(=O)N(CCCN)[C@@H](c2nc3cc(Cl)ccc3c(=O)n2Cc2ccccc2)C(C)C)cc1", "note": "[Ispinesib]", "percent difference in area under dose-response curve": "-43.4%"},
      {"molecule": "O=c1cnn([C@@H]2O[C@H](CO)[C@@H](O)[C@H]2O)c(=O)[nH]1", "note": "[6_Azauridine]", "percent difference in area under dose-response curve": "15.1%"},
      {"molecule": "c1cc(-c2cnn3cc(-c4ccc(OCCN5CCCCC5)cc4)cnc23)ccn1", "note": "[Dorsomorphin]", "percent difference in area under dose-response curve": "-2.35%"},
      {"molecule": "Oc1nc(-c2ccc(C(F)(F)F)cc2)nc2c1CSCC2", "percent difference in area under dose-response curve": "-0.882%"},
      {"molecule": "Cc1ccc(F)c(NC(=O)Nc2ccc(-c3cccc4[nH]nc(N)c34)cc2)c1", "note": "[Linifanib]", "percent difference in area under dose-response curve": "0.938%"},
      {"molecule": "CCN(CC)C(=S)SSC(=S)N(CC)CC", "note": "[Disulfiram]", "percent difference in area under dose-response curve": "-27.1 ± 6.8%"},
      {"molecule": "CN(C)CC[C@H](CSc1ccccc1)Nc1ccc(S(=O)(=O)NC(=O)c2ccc(N3CCN(Cc4ccccc4-c4ccc(Cl)cc4)CC3)cc2)cc1[N+](=O)[O-]", "percent difference in area under dose-response curve": "-4.67% and 1.88%"},
      {"molecule": "Cc1cnc(-c2ccccc2C(C)C)nc1NCc1ccc(-n2ccnn2)cc1", "percent difference in area under dose-response curve": "-3.5%"},
      {"molecule": "COc1cc(OC)c(/C=C/S(=O)(=O)Cc2ccc(OC)c(NCC(=O)O)c2)c(OC)c1", "note": "[Rigosertib]", "percent difference in area under dose-response curve": "-46.7%"},
      {"molecule": "CN(C)Cc1c(C(=O)NCCOc2ccc(C(=O)NO)cc2)oc2ccccc12", "percent difference in area under dose-response curve": "0.731%"},
      {"molecule": "COc1cc(Nc2ncc(F)c(Nc3ccc4c(n3)NC(=O)C(C)(C)O4)n2)cc(OC)c1OC", "percent difference in area under dose-response curve": "6.12%"},
      {"molecule": "CCN(CC)CCNC(=O)c1c(C)[nH]c(/C=C2\\C(=O)Nc3ccc(F)cc32)c1C", "note": "[Sunitinib_Malate]", "percent difference in area under dose-response curve": "3.02%"},
      {"molecule": "Oc1cccc(-c2nc(N3CCOCC3)c3oc4ncccc4c3n2)c1", "percent difference in area under dose-response curve": "3.18%"},
      {"molecule": "Nc1ccccc1NC(=O)c1ccc(CNc2nccc(-c3cccnc3)n2)cc1", "note": "[Mocetinostat]", "percent difference in area under dose-response curve": "0.546%"},
      {"molecule": "CCCCCCNC(=O)n1cc(F)c(=O)[nH]c1=O", "note": "[Carmofur]", "percent difference in area under dose-response curve": "-3.39%"},
      {"molecule": "O=S(=O)(N=Cc1c(O)ccc2ccccc12)c1cccs1", "percent difference in area under dose-response curve": "-2.44%"},
      {"molecule": "COC(=O)Nc1nc2cc(C(=O)c3cccs3)ccc2[nH]1", "note": "[Nocodazole]", "percent difference in area under dose-response curve": "-17.2%"},
      {"molecule": "C=CC(=O)N1CCC[C@@H](n2nc(-c3ccc(Oc4ccccc4)cc3)c3c(N)ncnc32)C1", "percent difference in area under dose-response curve": "7.26%"},
      {"molecule": "CO[C@@H](C(=O)N1Cc2[nH]nc(NC(=O)c3ccc(N4CCN(C)CC4)cc3)c2C1)c1ccccc1", "note": "[Danusertib]", "percent difference in area under dose-response curve": "-17.3%"},
      {"molecule": "COc1cccc2c1C(=O)c1c(O)c3c(c(O)c1C2=O)C[C@@](O)(C(=O)CO)C[C@@H]3O[C@H]1C[C@H](N)[C@H](O)[C@H](C)O1", "note": "[Doxorubicin]", "percent difference in area under dose-response curve": "-24.4%"},
      {"molecule": "C/C=C1\\NC(=O)[C@H]2CSSCC/C=C/[C@H](CC(=O)N[C@H](C(C)C)C(=O)N2)OC(=O)[C@H](C(C)C)NC1=O", "note": "[Romidepsin]", "percent difference in area under dose-response curve": "-30.5%"},
      {"molecule": "Nc1ccn([C@@H]2C=C(CO)[C@@H](O)[C@H]2O)c(=O)n1", "note": "[Cyclopentenyl_cytosine]", "percent difference in area under dose-response curve": "2.58%"},
      {"molecule": "CC(C)(C)c1cnc(CSc2cnc(NC(=O)C3CCNCC3)s2)o1", "percent difference in area under dose-response curve": "-3.83%"},
      {"molecule": "Cc1nc(N)sc1-c1ccnc(Nc2ccc(N3CCOCC3)cc2)n1", "percent difference in area under dose-response curve": "11%"},
      {"molecule": "NC(=O)c1[nH]nc([C@@H]2O[C@H](CO)[C@@H](O)[C@H]2O)c1O", "note": "[Pyrazofurin]", "percent difference in area under dose-response curve": "5.89%"},
      {"molecule": "Nc1nc2c(c(=O)[nH]1)C[C@@H](CCc1ccc(C(=O)N[C@@H](CCC(=O)O)C(=O)O)cc1)CN2", "note": "[Lometrexol]", "percent difference in area under dose-response curve": "-68%"},
      {"molecule": "CC(=O)[C@]1(O)Cc2c(O)c3c(c(O)c2[C@@H](O[C@H]2C[C@H](N)[C@H](O)[C@H](C)O2)C1)C(=O)c1ccccc1C3=O", "note": "[Idarubicin_HCl]", "percent difference in area under dose-response curve": "-49.3%"},
      {"molecule": "CC[C@@H]1C(=O)N(C)c2cnc(Nc3ccc(C(=O)N[C@H]4CC[C@H](N5CCN(CC6CC6)CC5)CC4)cc3OC)nc2N1C(C)C", "percent difference in area under dose-response curve": "-16.8%"},
      {"molecule": "CCN1CCN(Cc2ccc(-c3cc4c(N[C@H](C)c5ccccc5)ncnc4[nH]3)cc2)CC1", "percent difference in area under dose-response curve": "-3.13%"},
      {"molecule": "CC[C@@H]1C(=O)N(C)c2cnc(Nc3ccc(C(=O)NC4CCN(C)CC4)cc3OC)nc2N1C1CCCC1", "percent difference in area under dose-response curve": "-23%"},
      {"molecule": "Cc1ccc([C@@H]2O[C@H](CO)[C@@H](O)[C@H](O)[C@H]2O)cc1Cc1ccc(-c2ccc(F)cc2)s1", "note": "[Canagliflozin]", "percent difference in area under dose-response curve": "-4.56%"},
      {"molecule": "Cc1cccc(-c2[nH]c(C(C)(C)C)nc2-c2ccc3nccnc3c2)n1", "percent difference in area under dose-response curve": "-7.49%"},
      {"molecule": "Cc1nc(Nc2n[nH]c3c2CN(C(=O)N[C@H](CN(C)C)c2ccccc2)C3(C)C)c2sccc2n1", "percent difference in area under dose-response curve": "-62.7%"},
      {"molecule": "CCC(C)(C)C(=O)O[C@H]1C[C@@H](C)C=C2C=C[C@H](C)[C@H](CC[C@@H]3C[C@@H](O)CC(=O)O3)[C@H]21", "note": "[Simvastatin]", "percent difference in area under dose-response curve": "-12.1%"},
      {"molecule": "CC(C)(C)c1ccc(S(=O)(=O)NCc2ccc(C(=O)Nc3cccnc3)cc2)cc1", "percent difference in area under dose-response curve": "-12.4%"},
      {"molecule": "Cc1cc(NC(=O)c2cccc(NC(=O)/C=C/CN(C)C)c2)ccc1Nc1nccc(-c2cccnc2)n1", "percent difference in area under dose-response curve": "7.32%"},
      {"molecule": "CCCS(=O)(=O)Nc1ccc(F)c(C(=O)c2c[nH]c3ncc(-c4ccc(Cl)cc4)cc23)c1F", "note": "[Vemurafenib]", "percent difference in area under dose-response curve": "6.44%"},
      {"molecule": "OCCN(CCO)c1nc(N2CCCCC2)c2nc(N(CCO)CCO)nc(N3CCCCC3)c2n1", "note": "[Dipyridamole]", "percent difference in area under dose-response curve": "2.66%"}
    ]}
  ]
}
